Assays:
Assay in all cases: PBM binding z-score (relative to random genomic background probes); higher = stronger binding; sequences stand for … in GC…GCGATTGACAGCGTAGAATGAAGG
[1] = test system: PPARg:RXRa DBDmut IVT, anti-RXR (DBD mutation: RXRa K156A/R161A, NR concentration 270 nM, RXRa partner concentration 90 nM)
Procedure, shortened: (§1)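 Binding z-scores were set against random background probes. The data came from custom Agilent 4×180K protein-binding microarrays carrying double-stranded probes with 34-nt variable regions, incubated 1 h with ligand-free nuclear receptor dimers. Partner-specific antibodies detected binding, and scanned fluorescence was regression-normalized.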

[2] = test system: PPARg:RXRa IVT, anti-PPARg (NR concentration 270 nM, RXRa partner concentration 90 nM)
Procedure, shortened: as §1

[3] = test system: PPARg DBDmut:RXRa IVT, anti-PPARg (DBD mutation: PPARg1 K132A/R137A, NR concentration 270 nM, RXRa partner concentration 90 nM)
Procedure, shortened: as §1

[4] = test system: PPARg DBDmut IVT, anti-PPARg (DBD mutation: PPARg1 K132A/R137A, NR concentration 270 nM)
Procedure, shortened: as §1

[5] = test system: PPARg homodimer (NR concentration 180 nM)
Procedure, shortened: as §1

[6] = test system: PXR:RXRa (NR concentration 270 nM, RXRa partner concentration 90 nM)
Procedure, shortened: as §1

[7] = test system: PXR homodimer (NR concentration 270 nM)
Procedure, shortened: as §1

[8] = test system: RARa:RXR (NR concentration 270 nM, RXRa partner concentration 90 nM)
Procedure, shortened: as §1

[9] = test system: RARa homodimer (NR concentration 270 nM)
Procedure, shortened: as §1

[10] = test system: RARb:RXRa (NR concentration 270 nM, RXRa partner concentration 90 nM)
Procedure, shortened: as §1

[11] = test system: RARb homodimer (NR concentration 270 nM)
Procedure, shortened: as §1

[12] = test system: RARg:RXRa (NR concentration 270 nM, RXRa partner concentration 90 nM)
Procedure, shortened: as §1

[13] = test system: RARg homodimer (NR concentration 270 nM)
Procedure, shortened: as §1

[14] = test system: RXRa DBDmut IVT, anti-RXR (DBD mutation: RXRa K156A/R161A, NR concentration 90 nM)
Procedure, shortened: as §1

[15] = test system: RXRa homodimer (NR concentration 180 nM)
Procedure, shortened: as §1

[16] = test system: THRa:RXRa (NR concentration 90 nM, RXRa partner concentration 90 nM)
Procedure, shortened: as §1

[17] = test system: THRa homodimer (NR concentration 90 nM)
Procedure, shortened: as §1

[18] = test system: VDR homodimer (NR concentration 270 nM)
Procedure, shortened: as §1

| Sequence | PBM binding z-score [1] | PBM binding z-score [2] | PBM binding z-score [3] | PBM binding z-score [4] | PBM binding z-score [5] | PBM binding z-score [6] | PBM binding z-score [7] | PBM binding z-score [8] | PBM binding z-score [9] | PBM binding z-score [10] | PBM binding z-score [11] | PBM binding z-score [12] | PBM binding z-score [13] | PBM binding z-score [14] | PBM binding z-score [15] | PBM binding z-score [16] | PBM binding z-score [17] | PBM binding z-score [18] |
| --- | --- | --- | --- | --- | --- | --- | --- | --- | --- | --- | --- | --- | --- | --- | --- | --- | --- | --- |
| TTACCAAGGTGAACGTCGTTGATCCCTCTGTAGA | 2.54 | 3.17 | 0.0811 | 1.09 | 0.021 | 0.627 | -0.305 | 1.26 | -0.00319 | 1.77 | 0.909 | 0.602 | 0.629 | -0.298 | 1.19 | 2.32 | 0.991 | -0.626 |
| ATATATAGGTTATCGGGTCATTCAGTTTGCGCAT | 7.55 | 7.39 | 3.48 | 3.64 | 4.29 | 3.91 | 8.17 | 4.26 | 3.1 | 2.96 | 3.49 | 3.74 | 2.97 | 2.18 | 4.13 | 3.51 | 3.2 | 4.39 |
| TGAATGAGGTTATAAGATCAGGTAACGTTGCAAA | 1.19 | 1.74 | 0.858 | 0.555 | 0.252 | 0.996 | 0.0498 | 1.59 | 0.49 | 1.12 | 0.391 | 1.41 | 1.13 | 0.758 | 1.87 | 2.61 | 1.06 | 0.507 |
| TCAAATAGGTAAAAGGTGAAAGTCGGTGTGGTAA | 4.66 | 4.53 | 0.779 | 0.749 | 2.29 | 1.91 | 0.411 | 3.31 | 1.82 | 2.27 | 2.05 | 1.86 | 1.07 | 2.15 | 3.26 | 1.77 | 0.3 | 0.497 |
| ATCTCTAGGTAAAGTTCAGTGTAAGATCGATAGA | 2.66 | 2.9 | 1.2 | 1.55 | 2.13 | 2.21 | 2.38 | 1.53 | 1.49 | 2.56 | 2.72 | 2.02 | 2.42 | 1.71 | 1.19 | 1.65 | 0.624 | 2.46 |
| ATCTCTAGGCAAAAGTTCAGTGAATCCCGAGGAT | 0.185 | 1.61 | 0.694 | 0.529 | 1.05 | 1.5 | 1.04 | 0.864 | -0.11 | 2.33 | 2.4 | 1.66 | 1.69 | 0.479 | 1.02 | 0.622 | -0.181 | 0.923 |
| TAATATAGGTAAAAGGTGAAAGTCGGTGTGGTAA | 7.05 | 6.22 | 2.17 | 1.62 | 2.02 | 1.8 | 0.982 | 3.16 | 1.75 | 1.94 | 2.01 | 2.15 | 1.32 | 0.341 | 2.95 | 1.87 | 0.816 | 0.638 |

Source: the supplement of paper PMC6555819
